Rows were chosen to be rich in hits. Some 9.6% of all compounds tested hit in one or more screens of this group.
USP30 inh – human USP30 deubiquitinase inhibition. purified USP30, Ub-rhodamine cleavage fluorescence. Q70CQ3. hit rate 5.3% among 47,000. inhibition, % at 25 µM
USP17 block – inhibitors of human USP17 deubiquitinase; hit rate 6.5% among 47,000; AID 1645855; purified USP17, Ub-rhodamine cleavage fluorescence, 3 h; inhibition, % at 50 µM
Target sequence (A8MUK1 whole entry, looked up): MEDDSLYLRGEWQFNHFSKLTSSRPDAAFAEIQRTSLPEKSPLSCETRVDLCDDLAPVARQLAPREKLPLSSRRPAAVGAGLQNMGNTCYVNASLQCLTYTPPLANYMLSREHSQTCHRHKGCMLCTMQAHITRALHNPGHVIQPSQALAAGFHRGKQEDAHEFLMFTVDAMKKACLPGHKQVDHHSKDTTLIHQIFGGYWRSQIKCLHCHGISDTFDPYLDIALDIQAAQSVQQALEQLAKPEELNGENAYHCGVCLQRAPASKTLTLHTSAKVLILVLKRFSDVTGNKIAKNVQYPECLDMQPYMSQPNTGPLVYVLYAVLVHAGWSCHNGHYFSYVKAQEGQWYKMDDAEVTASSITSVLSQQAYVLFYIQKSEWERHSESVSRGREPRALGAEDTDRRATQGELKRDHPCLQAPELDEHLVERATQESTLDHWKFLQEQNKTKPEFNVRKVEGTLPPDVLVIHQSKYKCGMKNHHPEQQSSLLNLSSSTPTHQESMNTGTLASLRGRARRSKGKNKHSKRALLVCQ
Of the large screens only hits and unclear results are named; the others gave an inactive call. No stated cut-off is given here; in the data, active means inhibition above about 30%; inactive means the rest.

CCC(=O)Nc1nc2cc(NC(=O)Nc3ccccc3Cl)ccc2s1	none
CCCCC(=O)N1CCN(c2nc3ccccc3n(Cc3ccccc3)c2=O)CC1	none
O=S(=O)(c1c[nH]c(-c2nnc(-c3ccccc3)o2)c1)N1CCOCC1	none
Cn1c(N)c(C(=O)CSc2nnc(COc3ccc(Cl)cc3)n2Cc2ccccc2)c(=O)n(C)c1=O	none
COCc1cccc(C(=O)Nc2ccc3c(c2)NC(=O)C(C)O3)c1 (stereo not drawn)	none
COc1ccc(NC(=O)c2cc(S(=O)(=O)N(C)C)ccc2N2CCCC2)cc1Cl	none
O=c1c2cc(Br)ccc2ncn1Cc1csc(-c2ccc(Cl)cc2)n1	none
CC(C)c1ccc(NC(=O)Cn2c(=O)n(Cc3ccncc3)c(=O)c3ncccc32)cc1	none
COc1cc(C(=O)NCCc2nc3ccccc3n2Cc2ccccc2F)cc(OC)c1OC	none
CCOc1cccc2nnc(NC(=O)Nc3cccc(F)c3)n12	none
COc1ccccc1N1CCN(CC(=O)c2c(N)n(Cc3ccccc3)c(=O)n(C)c2=O)CC1	none
O=S(=O)(Nc1nc2ccc(S(=O)(=O)N3CCCC3)cc2s1)c1ccc(F)cc1	none
O[C@H]1[C@H](NCc2cnc3ccccc3c2)[C@@H](c2ccccc2)C[C@H]1O	none
O=S(=O)(c1ccc(Cl)c(Cl)c1)N1CCN(c2ccnc3cc(Cl)ccc23)CC1	none
CCc1ccc(NC(=O)Cn2c(=O)n(-c3ccc(CC(=O)NCc4ccco4)cc3)c(=O)c3ccccc32)cc1	USP17 block 47.4
CC(=O)N1CCCC[C@@H]2[C@H]1CCN2Cc1cn[nH]c1-c1ccccc1	none
O=C(NCC1(O)CCc2ccccc21)c1ccc2c(c1)OCO2 (stereo not drawn)	USP30 inh 33.2
Cn1c(-c2nnc(SCC(=O)Nc3ccc4c(c3)OCO4)o2)cc2ccccc21	none
Cc1ccn2c(=O)cc(COc3cccc(NC(=O)Nc4ccc(F)cc4)c3)nc2c1	USP17 block 38
COc1cccc(C2CC(=O)C3=C(C2)NC(C)=C(C(=O)OC2CCCC2)C3c2ccc(C)o2)c1 (stereo not drawn)	none
Cn1c(CNc2ccc(F)cc2)nnc1SCC(=O)Nc1cccc2ccccc12	none
Cc1cccc(C(=O)N2CC(C(=O)NC3CCCC3)C3(CCOCC3)C2)c1 (stereo not drawn)	none
CCn1cc2c(n1)c(=O)n(Cc1ccccc1)c(=O)n2CC(=O)Nc1ccc(OC)cc1	USP30 inh 39, USP17 block 80
CCc1ccc(NC(=O)Cn2c(=O)n(Cc3ccccc3)c(=O)c3nn(CC)cc32)cc1	USP30 inh 78, USP17 block 73
CCOc1ccc2c(c1)c(=O)c(C(=O)c1ccccc1)cn2CC(=O)Nc1ccc2c(c1)OCCO2	USP30 inh 69
CSc1nc2ncn(CC(=O)Nc3cccc(Cl)c3)c(=O)c2s1	USP17 block 60.2
Cc1nc(-c2ncc(C)[nH]2)cc(C2CCCN(C(=O)c3ccccc3)C2)n1 (stereo not drawn)	none
CCN1CCN(c2nc(NCc3ccco3)c3ccccc3n2)CC1	none
Cc1cc(C)n2ncc(C(=O)N3CCN(c4ccccn4)CC3)c2n1	none
Cc1cc(C)c2nc(N3CCCC(C(=O)NCc4ccccc4C)C3)sc2c1 (stereo not drawn)	USP17 block 33.1
COc1ccc(C)cc1NC(=O)c1ccc(-n2nnnc2SC)cc1	USP30 inh 51.8, USP17 block 73.2
O=C(C1CCOC1)N1CCC2(CC1)CN(c1cccnc1)c1ccccc12 (stereo not drawn)	USP30 inh 49.3 (no result: USP17 block)
COc1ccc(OCC(=O)Nc2ccc(C)c(OCc3cc(=O)n4ccccc4n3)c2)cc1	USP17 block 50
COc1ccccc1NC(=O)CSC1=NC2(CCCCC2)Nc2ccccc21	USP17 block 54
COc1ccc(N2CCN(C(=O)CN3C(=O)[C@H]4CCCN4c4ncccc43)CC2)cc1	USP17 block 34.1
c1ccc(Cc2nn3c(-c4ccncc4)nnc3c3ccccc23)cc1	USP30 inh 36.0, USP17 block 48.8
Cc1ncc2c(n1)CCN(C(=O)Nc1ccccc1Br)C2	none
COc1ccc(S(=O)(=O)N2C[C@@H](c3ccccc3)[C@H](c3ccn[nH]3)C2)cc1	none
Cc1ccc(-n2cc(-c3ccccc3)c3c(NCCc4ccc(S(N)(=O)=O)cc4)ncnc32)cc1Cl	none
Cc1ccccc1NC(=O)CSc1nnc2ccc(C(=O)NCc3ccccc3)cn12	none
COc1ccc(-c2csc3ncnc(OCC(=O)Nc4ccc5c(c4)OCO5)c23)cc1OC	none
COc1ccc(NC(=O)CSc2nc(-c3ccc4c(c3)OCO4)ccc2C#N)cc1OC	USP17 block 33
CC(NC(=O)c1cccc(C(N)=O)c1)c1cc2ccccc2o1 (stereo not drawn)	none
CCC(C)n1c(-c2ccccc2F)nc2nc3ccccc3nc21 (stereo not drawn)	USP30 inh 35
Cn1nc(-c2ccccc2)c(C#N)c1Sc1ccc(C(C)(C)C)cc1	none
CC1(c2ccc3c(c2)CCC3)NC(=O)N(Cc2cc(=O)n3ccsc3n2)C1=O (stereo not drawn)	USP17 block 33.3
CC(C)c1ccc(NC(=O)c2ccc(-c3noc(C4CC4)n3)cc2)cc1	none (no result: USP17 block)
Cc1nnc(-c2nnc(NCCC(C)C)c3ccccc23)o1	none
Cc1sc2nc(SCC(=O)Nc3ccccc3O)n(Cc3ccco3)c(=O)c2c1C	none
COc1ccc(NC(=O)c2nnn(-c3ccccc3)c2C)cc1OC	none
c1ccc2c(c1)C(N1CCCC1)CCC21CCN(C2CCOCC2)CC1 (stereo not drawn)	none
Cc1cccc(-n2nc3c(c2NC(=O)Cc2ccc(Cl)cc2)CS(=O)(=O)C3)c1	none

From PubChem
